Screening results: PubChem BioAssay, several laboratories
EP2 antag – EP2 receptor (human) inhibition; C6 glioma cells expressing human EP2, cAMP TR-FRET; cells stimulated with saturating PGE2; inhibition, % at 25 µM; 260,000 tested, 0.52% active; P43116; AID 1422;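 active = percent inhibition above 40 after rounding to a whole number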;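 note: rat C6 glioma host cells with rolipram phosphodiesterase inhibitor present; the protocol text gives 20 µM as final concentration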
Target sequence (P43116 whole entry, looked up): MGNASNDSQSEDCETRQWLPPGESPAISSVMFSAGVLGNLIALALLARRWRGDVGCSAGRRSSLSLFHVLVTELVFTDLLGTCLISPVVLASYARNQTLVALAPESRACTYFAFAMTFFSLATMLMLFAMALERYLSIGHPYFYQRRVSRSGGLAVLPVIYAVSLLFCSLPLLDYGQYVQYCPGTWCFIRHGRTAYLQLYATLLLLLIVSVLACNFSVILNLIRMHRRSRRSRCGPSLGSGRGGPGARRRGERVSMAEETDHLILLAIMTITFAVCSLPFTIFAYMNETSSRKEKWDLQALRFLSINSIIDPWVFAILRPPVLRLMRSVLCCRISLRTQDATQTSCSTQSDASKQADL
CHT block – inhibits the human high affinity choline transporter; B-score at 10 µM; 310,000 tested, 0.86% active; AID 488975; CHT-expressing cells, membrane potential dye, choline response; stronger effect = lower value; Q9GZV3;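 active = B-score over 3 SD under the library average, and starting fluorescence ratio not unusually high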;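 note: choline stimulus applied at its EC90 after an EC20 pre-addition; B-score computed on integrated fluorescence ratio after choline addition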
CHT PAM – allosteric activators of human choline transporter CHT; Q9GZV3; CHT-expressing cells, membrane potential dye, choline EC20; stronger effect = higher value; LV-AA mutant CHT in HEK293 cells; B-score at 10 µM; 310,000 tested, 0.49% active;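 active = initial fluorescence not abnormally high and integrated response B-score, plate-corrected, over 3 SD above library mean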
EP2 modulator – EP2 receptor (human) modulation. AID 940. EP2-expressing cells, cAMP HTRF FRET, PGE2 co-stimulation. induction, % at 25 µM. P43116. 260,000 tested, 0.83% active;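 active = compounds whose cAMP rise, as percent of the full-agonist control response, exceeds 60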;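 note: rat C6 glioma line stably carrying human EP2 under a CMV promoter; the protocol text gives 20 µM as final concentration; 100% = response of wells given 1 µM PGE2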
EP2 cAMP induct – EP2 receptor cAMP induction, counter-screens negative | C6 glioma EP2 cells, cAMP HTRF induction; plus low (about EC15) PGE2 agonist | shares compounds with EP2 modulator | AID 1080 | 1,300 tested, 47% active | calls only at 20 µM (by protocol);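 active = cAMP induction above 50% in the main assay while under 30% in all four parallel counter assays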;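 note: rat C6 glioma cells stably expressing human EP2 receptor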
* marks the source's active call; other numbers are inactive results; i = inactive; . = not tested or not shown; + = active, no number; ! = not confirmed by another sample. The list is not random: actives were taken first. Their share in the collection is about 2.1%.

SMILES	EP2 antag	CHT block	CHT PAM	EP2 modulator	EP2 cAMP induct
CCCOc1ccc(-c2csc3ncn(CC(=O)N4CCOCC4)c(=O)c23)cc1	10.6	.	.	-71.7	.
CC1=C[N+](=O)c2ccccc2[N+]1=O	9.9	.	.	106.9*	i
FC(F)(F)c1nnc2ccc(N3CCCCC3)nn12	.	i	i	.	.
CCc1cccc(CC)c1NC(=O)C1COc2ccccc2O1 (configuration not stated)	6.7	.	.	36.5	.
Cc1nn2c(N3CCCC3)cc(C(C)C)nc2c1-c1ccccc1	11.7	i	i	75.4*	+
COC(=O)c1nc(NC(=O)C(C)(C)C)n[nH]1	16.3	i	i	66.2*	i
Cc1cc2oc(C(=O)N3CCn4cccc4C3C(C)C)cc(=O)c2cc1C (configuration not stated)	4.9	.	.	16.9	.
Nc1sc2c(c1C(=O)O)CCCC2	11.3	.	.	-17.8	.
Cc1cc(-c2cn[nH]c2C2CCN(S(=O)(=O)c3ccc4c(c3)OCCO4)CC2)on1	.	.	.	-60.4	.
OCCCNc1nc(-c2ccc(Br)cc2)nnc1-c1ccc(Cl)cc1	9.3	i	i	95.1*	+
O=C(Nc1cccc(Cl)c1)N1CCC(c2nc3ccc(Cl)cc3[nH]2)CC1	8.1	.	.	-91.7	.
CCNc1nc(NC(C)C)nc(SCCOc2ccc(C)cc2)n1	7.6	i	i	47.9	.
O=C(CSc1nnc(Cn2nnc(-c3ccccc3)n2)n1-c1ccccc1)Nc1ccccc1	5.6	i	i	25.6	.
COc1ccc(CN(Cc2cc3cc(OC)ccc3[nH]c2=O)Cc2nnnn2C2CCCCC2)cc1	15.0	.	.	40.0	.
CCN(CC)C(=O)C1CCN(S(=O)(=O)c2ccc(OC)c(OC)c2)CC1	10.1	.	.	-19.0	.
CCOC(=O)c1c(NC(=S)N2CCN(C)CC2)sc2c1CCN(C(=O)OCC)C2	9.0	i	i	32.2	.
O=C(O)CCCN1C(=O)/C(=C\c2ccco2)SC1=S	7.6	.	.	74.3*	+
ClC(=Nc1cccc2ccccc12)N(c1ccccc1)c1ccccc1	39.7*	.	.	37.8	.
Cc1ccc2[nH]c(=O)c(CN(Cc3ccco3)Cc3nnnn3C3CCCCC3)cc2c1	5.2	.	.	52.3	.
O=C(O)COc1cccc(NC(=O)c2ccccc2)c1	6.8	i	i	95.7*	+
COc1ccc(OC)c(-n2c(=O)c3ccccc3c3ccccc3c2=O)c1	3.7	i	i	26.8	.
COc1ccc(-c2nc(NC(C)=O)sc2-c2ccc(OC)cc2)cc1	12.5	i	i	55.9	i
CN(C)CCCc1c2ccccc2nc2ccc(Cl)cc12	57.5*	.	.	2.3	.
C=CCc1cccc2cc(C(=O)NCc3ccc(OC)cc3)c(=O)oc12	19.1	.	.	-30.0	.
CN(C)CCCN1CCC2(CCC(C(C)(C)C)CC2)CC1	51.0*	.	.	21.7	.
SMILES	EP2 antag	CHT block	CHT PAM	EP2 modulator	EP2 cAMP induct
O=C(C[n+]1ccccc1)c1ccc(-c2ccccc2)cc1	9.5	i	i	-12.5	.
COc1cccc(N(CC(=O)Nc2ccc3c(c2)OCO3)S(=O)(=O)c2ccc(C)cc2)c1	15.4	.	.	45.2	.
CCOc1ccc(C(=O)N2CCC(c3ncncc3-c3cc(C)no3)CC2)o1	.	.	.	-18.2	.
CCOc1ccc(C(=O)NCCN2CCC(O)(c3cccc(F)c3)CC2)cc1	9.3	.	.	-56.7	.
COc1ccc(C2=Nn3c(nnc3-c3ccc(OC)cc3)SC2)cc1	4.7	i	i	91.5*	+
c1ccc(-c2cnc(-c3ccc(-c4ncc(-c5ccccc5)o4)cc3)o2)cc1	45.4*	.	.	12.4	.
N#Cc1c(NC(=O)CSc2ccccn2)oc(-c2ccccc2)c1-c1ccccc1	14.4	i	i	37.6	.
CCOC(=O)C1=C(N)OC(C)=C(C#N)C1c1ccco1 (configuration not stated)	10.5	i	i	53.1	i
